# This is a sample that favours compounds with a hit; in the whole collection about 7.3% have one here.
# FMDV inh: blocks foot and mouth disease virus; FMDV antiviral cell-based qHTS; Potency, µM (series often up to 57.9 µM), for inactives: at the top dose activity change, negative = inhibition, usual class: inhibitors; 1.2% of 410,000 active; calls by dose curve; tested in HEK293T cells; note: read-out not given here; potency is the fitted concentration of half-maximal effect; nearly all actives have a fitted effect of over 45% in size
# HCV inh: HCV inhibition | Huh7.5.1 HCVcc-Cre infection, luciferase reporter, 44 h | Potency, µM (highest dose often 41.8 µM), without a hit: at the top dose activity change, negative = inhibition, most hits filed as inhibitors | 3.4% of 340,000 active | AID 651820; active = well fitted inhibition curve with a large enough effect; inconclusive = small, poorly fitted or top-dose-only effect, or another doubt; inactive = no such curve, though single readings can be large or run the other way; note: potency is the fitted concentration of half-maximal effect
#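 Reporter virus HCVcc-Cre (~0.5 moi) infects cells exposed to compound; seeding density 1,000 cells/well with 4 h settling beforehand. Luminescence, 15 sec read, taken 44 h post-infection following a 15 min RT substrate incubation.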
# Vaccinia Venus: vaccinia inhibition (Venus reporter); Vaccinia virus Venus reporter expression, fluorescence; Potency, µM (series often up to 36.5 µM), inactives show top-dose activity change, negative = inhibition, usual class: inhibitors; 0.46% of 330,000 active; AID 720580; calls by dose curve; tested in A549 cells; note: potency is the fitted concentration of half-maximal effect; nearly all actives have a fitted effect of over 30% in size
# HCMV inh: blocks human cytomegalovirus replication; HFF cells, HCMV-luciferase reporter, 72 h; active compounds read low; activity change, negative = inhibition, % at 57.5 µM; AID 1259415; 4.5% of 410,000 active; in the data active = activity change below about -60%; inconclusive = no clear call, values can overlap the other calls; inactive = above about -39%
#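 Two compound doses tested in HFFs infected with HCMV-luciferase, MOI 1 PFU/cell, 72 h at 37C. Lysate luminescence read with OneGlo; data normalized against buffer-only and 10uM Salinomycin inhibitor controls.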
# Vaccinia mCherry: inhibitors of vaccinia virus infection (mCherry reporter signal). Vaccinia virus mCherry reporter infection, fluorescence. Potency, µM (highest dose often 36.5 µM), for inactives: at the top dose activity change, negative = inhibition, actives largely listed as inhibitors. 0.63% of 310,000 active. AID 720579; calls by dose curve; tested in A549 cells; note: potency is the fitted concentration of half-maximal effect; nearly all actives have a fitted effect of over 35% in size
# Numbers without * were called inactive; i = inactive; ? = inconclusive; / = not tested or not shown; + = active, no number; [ ] = dose if it differs, or a comment. % is set by controls: 0 for no effect and ±100 for the full control effect.
SMILES,FMDV inh,HCV inh,Vaccinia Venus,HCMV inh,Vaccinia mCherry
Cc1ccc(N(C(=O)c2csnn2)C(C(=O)NC2CCCCC2)c2ccco2)cc1 (centres undefined),-2.7%,-8.8%,-17.5%,-61.5*,-17.9%
CCCOc1nc2c(c(=O)n(C)c(=O)n2C)n1Cc1cccc2ccccc12,/,?,-13.9%,-90.9*,i
COc1ccc2ccccc2c1C1NC(=O)c2ccccc2N1 (centres undefined),-27.3%,2.3%,5.62µM*,-15.6,?
CCc1nnc(NC(=O)c2ccc(S(=O)(=O)N3CCCC3)cc2)s1,19.5%,20.7%,7.7%,17.3,4.5%
COc1cccc(N2[C@@H](CC(C)=O)c3ccc(/C=C/C(C)=O)cc3S2(=O)=O)c1,?,?,-20.9%,95.3,-11.2%
CCOc1ccc(N(C)S(=O)(=O)c2ccc3[nH]cc(C(=O)NCCOC)c(=O)c3c2)cc1,?,-27.1%,-8.0%,-17.5,i
CCOc1ccccc1NS(=O)(=O)c1ccc(-c2cnc(C3CC3)o2)cc1,?,?,-27.2%[7.34 µM],+,-30.5%[7.34 µM]
CN1CCN(C2=C(Cl)C(=O)N(C3CCCCC3)C2=O)CC1,-23.1%,?,/,-95.3*,/
FC(F)(F)c1cc(-c2ccc(Cl)cc2)nc(NCc2cccnc2)n1,?,11.2µM*,?,-27.0,?
CCNC(=O)C1(C)CCCN(Cc2ccccc2-c2ccccc2)C1 (centres undefined),0.0%,/,12.8%,-4.5,i
CC(=O)c1cccc(NC(=O)c2ccc(Cl)c(S(=O)(=O)N3CCOCC3)c2)c1,?,/,-9.0%,47.5,-8.5%
COc1cc(-n2nc(C)c3c2OC(N)=C(C#N)C3c2ccccc2)c(Cl)c(Br)c1O (centres undefined),22.4µM*,?,-21.5%,/,-0.2%
COc1cc(CNc2cccc3[nH]c(C(F)(F)F)nc23)cc(OC)c1,?,11.2µM*,/,?,/
COc1ccc(C(=O)c2[nH]c(N)c(C(=O)NCCc3c[nH]c4ccccc34)c2-c2ccccc2Br)cc1,?,/,-20.9%,-15.2,-25.8%
O=C(CCN1C(=O)C2C3C=CC(C4CC34)C2C1=O)OCC(=O)c1ccccc1 (centres undefined),-12.0%,11.1%,-9.4%,-82.8*,-1.3%
CCn1c(Oc2ccccc2)nc2c1c(=O)n(C)c(=O)n2C,-6.9%,-8.1%,-0.2%,-60.1*,-9.2%
Cc1cccc(-n2ncc3c2CCCC3NC(=O)c2cccs2)c1C (centres undefined),?,/,-24.6%,-75.2*,?
CCOc1ccccc1NC(=O)c1c(NC(=O)Cc2ccccc2)sc2c1CCCC2,5.2%,/,-0.2%,19.1,-3.0%
O=C(NC(=O)c1cccc(F)c1)OC[C@@H]1CCCN2CCCC[C@H]12,-20.9%,19.1%,-9.9%,128.6,-12.9%
CCOCCCN(C)C1CCN(C(=O)c2oc3ccccc3c2NC(=O)c2cccc([N+](=O)[O-])c2)CC1,25.8%,14.1µM*,-2.4%,0.0,?
COCCNc1nnc(SCC(=O)Nc2sc3c(c2C(=O)c2ccccc2)CCCC3)s1,?,2.51µM*,?,-85.7*,-21.8%
Cc1cccc(-n2ncc3c2CCCC3NC(=O)CN2CCCC2=O)c1C (centres undefined),-10.5%,-9.3%,-15.7%,66.5,-12.3%
COc1ccc(Cl)cc1NC(=O)NC(C)c1ccncc1 (centres undefined),0.0%,7.08µM*,/,1.2,/
CCCC[C@@H]1CNCCN1CCc1cccc2ccccc12,0.0%,?,?,11.8,-23.7%
O=C(O)CC1Cc2ccccc2C1C(=O)O (centres undefined),-6.6%,32.4%,7.2%,-3.5,i
SMILES,FMDV inh,HCV inh,Vaccinia Venus,HCMV inh,Vaccinia mCherry
Cc1cccc(OCCNC(=O)c2cc(C3CC3)nc3c2cnn3C(C)C)c1,0.0%,/,-7.6%,-7.0,i
COc1cc(C(C)=O)ccc1OCC(=O)N(CCC1=CCCCC1)c1c(N)n(Cc2ccccc2)c(=O)[nH]c1=O,-13.4%,16.5%,-5.4%,14.1,-14.9%
COc1ccc(O)c2c(=O)c3c(OC)cc4c(c3oc12)C1C=COC1O4 (centres undefined),/,/,/,-62.3*,-19.9%
COc1cc(C(=O)Nc2nc(C)c(Cc3ccc4c(c3)OCO4)s2)cc(OC)c1OC,-29.5%,10µM*,/,-1.9,/
COc1ccc(Nc2nc(Nc3ccc(OC)cc3)nc(-n3[nH]c(=O)c(C)c3C)n2)cc1,-17.1%,10µM*,-28.4%,13.3,?
O=C(c1nc2ccc(Cl)cn2c1CNCCc1cnccn1)N1CCCCCCC1,-9.1%,/,-16.0%,30.8,-3.1%

# Assay outcomes as filed in PubChem BioAssay.
